From PubChem BioAssay
Pf growth 48h: P. falciparum growth inhibition at 48 hours (one generation) | P. falciparum luciferase growth in erythrocytes, 48 h | Potency, µM (titrated, usually from 28.7 µM), usual class: inhibitors | 5.9% of 310,000 active | AID 504832
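Cell-based growth assay: transgenic P. falciparum expressing firefly luciferase, cultured in red cells within RPMI 1640 containing 0.5% w/v Albumax, 24 mM bicarbonate and gentamycin. A drop in luciferase activity indicates inhibition.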
AMA1-RON2 inh: inhibitors of Plasmodium falciparum AMA1-RON2 interaction; AID 720542; AlphaScreen AMA1-biotinylated RON2 peptide binding; 0.2% of 360,000 active; Potency, µM (doses to about 58.2 µM), actives largely listed as inhibitors; also: nearly all actives have a fitted effect of over 45% in size
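AMA1 (3D7) with his tag at 25 nM final met compounds first, then biotinylated RON2 peptide at 25 nM; detection used donor plus acceptor beads, 10 µg/mL apiece, read by AlphaScreen after 30 min at room temperature.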
Pf growth 96h: P. falciparum growth inhibition at 96 hour, primary screen for plastid delayed-death inhibitors. 6.9% of 320,000 active. AID 504834. P. falciparum luciferase reporter growth, 96 h. Potency, µM (titrated, usually from 28.7 µM), most hits filed as inhibitors
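P. falciparum expressing integrated firefly luciferase grown in erythrocytes (2% hematocrit, 0.05% parasitemia final) with compounds for 96 hours at 37 C, 5% CO2. Growth inhibition read as loss of luminescence after adding luciferase detection reagent.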
SARS PLpro yeast: inhibitors of SARS-CoV papain-like protease in yeast; S. cerevisiae expressing SARS-CoV PLpro, growth rescue; Potency, µM (titrated, usually from 32.9 µM), usual class: activators; 0.19% of 330,000 active; calls by dose curve; also: nearly all actives have a fitted effect of over 55% in size
Each line names hits and unclear results; the compound was inactive in the other large screens. Only some compounds are listed: those with a hit (about 9.4% of all), similar ones and a draw of the others. Unless noted, calls follow the shape of the dose curve; as a rule, active = well fitted curve in the direction sought with a large enough effect; inconclusive = small, poorly fitted or top-dose-only effect, or another doubt; inactive = no such curve, though single readings can be large; an effect the other way counts as inactive or inconclusive.

CCOC(=O)c1sc(NC(=O)c2cccc(S(=O)(=O)N3c4ccccc4CC3C)c2)cc1C (centres undefined)	Pf growth 48h 2.9µM, Pf growth 96h inconclusive
CCCn1cnc2c1c(=O)n(CCCCC(C)=O)c(=O)n2C	Pf growth 48h 12µM (no result: AMA1-RON2 inh, SARS PLpro yeast)
CN(C)S(=O)(=O)c1cccc(NC(=O)CC23CC4CC(CC(C4)C2)C3)c1	Pf growth 48h 15µM, Pf growth 96h inconclusive
Cc1nc2ccc(NC(=O)c3cccc(S(=O)(=O)N(C)c4ccccc4)c3)cc2s1	Pf growth 48h inconclusive, Pf growth 96h 8.3µM
Cc1ccc(OCCCCNC(C)(C)C)c([N+](=O)[O-])c1	Pf growth 48h inconclusive, AMA1-RON2 inh inconclusive, Pf growth 96h 3.7µM
C=CCNC(=O)CCc1nnc(C2(c3ccc(Cl)cc3)CCC2)o1	Pf growth 48h inconclusive
O=S(=O)(c1ccccc1F)N1CCN(c2nc(-c3cccnc3)nc3ccccc23)CC1	Pf growth 48h 11.7µM, Pf growth 96h inconclusive
O=C(CN1CCN(c2ccc(F)cc2)CC1)c1cccs1	none
Cc1ccc(C)n1-c1ccc(C(=O)Nc2ccccc2)cc1	Pf growth 48h inconclusive, Pf growth 96h inconclusive
CC1=C(C(=O)N(C(C)C)C(C)C)CC(CC(=O)NCC2CCCCC2)C(=O)N1Cc1ccc(C(C)(C)C)cc1 (centres undefined)	none (no result: Pf growth 48h, Pf growth 96h, SARS PLpro yeast)
COc1cc(/C=C/c2ccc3cccc(O)c3n2)cc(Cl)c1OC	Pf growth 96h 3.7µM
Cc1cc(OCCCCCn2ccnc2)cc(C)c1Cl	none
CC(C)(C)C(=O)NC(c1ccccc1)c1c(O)ccc2ccccc12 (centres undefined)	Pf growth 48h 4.7µM, Pf growth 96h inconclusive
COc1cc(CN2CCN(Cc3ccc(C)cc3)C(CCO)C2)cc(OC)c1O (centres undefined)	none
C=CCN(CC=C)C(=S)NCCc1ccc(OC)c(OC)c1	Pf growth 48h 13µM, Pf growth 96h inconclusive
COc1ccccc1CN1CCNC(=O)C1CC(=O)NCc1c(C)n[nH]c1C (centres undefined)	none
CCOC(=O)C1CCCN(C(=O)c2cccc(S(=O)(=O)N(C)c3ccc(C)cc3)c2)C1 (centres undefined)	Pf growth 48h 13µM, Pf growth 96h inconclusive
CCCCCCSc1cccc(-c2nc3ccc(C)cn3c2NCc2ccccc2)c1	Pf growth 48h inconclusive, Pf growth 96h 12µM
O=C1CC(c2ccncc2)c2cc3c(cc2N1)OCO3 (centres undefined)	none (no result: Pf growth 96h)
CCc1ccc(S(=O)(=O)Nc2ccccn2)cc1	none
Cc1ccc(OCCNC(=O)CCc2nc3sc4c(c3c(=O)[nH]2)CCCC4)cc1	none (no result: Pf growth 48h, Pf growth 96h, SARS PLpro yeast)
Nc1ncnc(Nc2ccc(F)cc2)n1	none
CCOC(=O)c1sc2nc3n(c(=O)c2c1C)CCC(C)CC3 (centres undefined)	none (no result: Pf growth 48h)
N#CC1=C(N)NC(SCc2ccccc2)=C(C#N)C12CCCCC2	none
Cc1ccc(C(=O)N2CCN(c3ncnc4c(C)csc34)CC2)cc1	none
O=C(O)CC1SC(=Nc2ccc(O)cc2)NC1=O (centres undefined)	none
O=C(CCNS(=O)(=O)c1ccc2c(c1)CCC(=O)N2)NCc1ccc2c(c1)OCO2	none
CCOCCn1c(CN2CCN(CCO)CC2)nc2c1c(=O)n(C)c(=O)n2C	none
COc1cccc(-c2c(C(=O)N/N=C/c3ccc(C)s3)nnn2-c2nonc2N)c1	Pf growth 48h 10µM, Pf growth 96h 4.1µM
COc1cc2c(cc1OC)CN(c1nc(-c3cccnc3)nc3ccccc13)CC2	Pf growth 48h inconclusive, AMA1-RON2 inh inconclusive, Pf growth 96h 11.7µM
O=C(CSc1nncn1-c1ccccc1)NCc1cccs1	none (no result: Pf growth 48h)
CC1=NCCN1CCNC(=O)Nc1cc(C)cc(C)c1	none
O=C(CSc1cc(Cl)ccc1Cl)NCC1CCCO1 (centres undefined)	Pf growth 96h 10µM
c1ccc(OCCOc2cccc3cccnc23)cc1	Pf growth 96h 10µM
CCC(C)C(NC(=O)C1CCC(C)CC1)C(=O)NC(CCSC)C(=O)OC (centres undefined)	none
Cc1nc2cc(-c3ccsc3-n3c(C)ccc3C)[nH]n2c(=O)c1Cl	Pf growth 96h 15µM (no result: Pf growth 48h)
CCOc1ccccc1N(CC(=O)NC1CCCCC1)S(=O)(=O)c1ccc(C)cc1	Pf growth 48h 12µM
CCN(CC)CCNC(=O)c1ccc(NC(=O)COc2ccc3c(c2)CCC3)cc1	Pf growth 48h inconclusive, Pf growth 96h 14.7µM
OC(CNCc1ccccc1F)COc1cccc2ccccc12 (centres undefined)	Pf growth 48h inconclusive, Pf growth 96h inconclusive
COc1cc(CNc2ccc(N3CCOCC3)cc2)cc(Br)c1OC	AMA1-RON2 inh inconclusive
CCOC(=O)C(C)Oc1ccc(=O)n(-c2ccccc2)n1 (centres undefined)	Pf growth 96h 1.9µM
CCOC(=O)c1cc(C)n(CCc2cnc[nH]2)c1C	Pf growth 48h 13µM, Pf growth 96h inconclusive
O=S(=O)(/N=C/c1c(O)ccc2ccccc12)c1ccccc1	none
N#C/C(=C/c1ccc(-c2ccc(C(=O)O)c(Cl)c2)o1)C(=O)NCC1CCCO1 (centres undefined)	none
COc1cc(OC)c(N(C)S(=O)(=O)c2cccc(C(=O)Nc3nnc(C4CC4)s3)c2)cc1Cl	Pf growth 48h 13µM, Pf growth 96h inconclusive
CCOc1ccccc1CN1C(=O)NC(C)(c2ccccc2)C1=O (centres undefined)	Pf growth 96h 9.28µM
COc1ccc(-n2nc(C(=O)NCC(=O)Nc3cc(OC)ccc3OC)c3ccccc3c2=O)cc1	Pf growth 48h 3.3µM, Pf growth 96h inconclusive
O=C(COc1ccccc1Cl)NCCCNC(=O)c1ccncc1	none
CCCCCCSc1ccc(-c2nc3ccc(C)cn3c2NCCCC)cc1OC	none (no result: Pf growth 48h, Pf growth 96h, SARS PLpro yeast)
COC(=O)Nc1ccc(S(=O)(=O)N(CCO)CCO)cc1	none (no result: Pf growth 48h)
Cc1ccc(CNC(=O)CSc2nc3c(sc4ccccc43)c(=O)n2CCCN2CCCC2)cc1	Pf growth 48h 10µM
Clc1ccc(CNC2CCCC2)cc1	none (no result: Pf growth 48h)
O=C(NC1CCCCCCC1)c1ccccc1O	Pf growth 48h 12µM, Pf growth 96h inconclusive
CCOC(=O)NC(=O)CN1C(=O)NC(C)(c2ccccc2)C1=O (centres undefined)	Pf growth 96h 1.85µM
COc1cc(/C=N/n2c(=S)[nH]nc(C)c2=O)cc([N+](=O)[O-])c1O	Pf growth 96h 14.7µM
COc1ccc(/C=N/NC(=O)c2nn(-c3ccc(C)c(C)c3)c(=O)c3ccccc23)cc1	Pf growth 48h 13µM, Pf growth 96h inconclusive
CS(=O)(=O)Oc1ccc(Br)cc1/C=C1/N=C(c2ccco2)OC1=O	Pf growth 96h 10µM
Cn1ncc(Cl)c1C(=O)Nc1sc2c(c1C(N)=O)CCC2	none
O=S(=O)(c1ccc(OCC(O)CNC23CC4CC(CC(C4)C2)C3)c(Cl)c1)N1CCOCC1 (centres undefined)	Pf growth 48h 10µM, Pf growth 96h inconclusive
COc1ccc(S(=O)(=O)N/N=C\c2ccc([N+](=O)[O-])o2)c(OC)c1	Pf growth 96h 10µM
COc1ccc(N2C(=O)C3C(c4ccc(OC)cc4O)NC(Cc4ccccc4)(C(=O)O)C3C2=O)cc1 (centres undefined)	none
O=C(CCN1C(=O)c2ccccc2S1(=O)=O)N1CCN(c2ccccc2F)CC1	none
COc1ccc(C(=O)N/N=C/c2cc3ccccc3[nH]c2=O)cc1	none
COc1cccc(CN(C)C(=O)/C=C/c2ccc(S(=O)(=O)N3CCCCCC3)cc2)c1	Pf growth 48h 12µM, Pf growth 96h 12µM
